In PubChem BioAssay:
“And” between values parts separate entries of the source, which are not always exact repeats. Equal values may be shown once. The source made the active and inactive calls. Unless noted, how the calls were made is not given here.

Legend:
[1] = system: XIP peptide (Xip251-270) binding; test: XIP fragment 251-270 binding compounds – biochemical, small-molecule microarray, fluorescence 635/667 nm, 0.1 µg/mL protein, primary screen (AID 1182); details: fluorescent protein binding, 635 nm, higher = more signal, called active from +8 up or from −8 down
XIP peptide (Xip251-270) = test: compounds binding XIP fragment 251-270 – biochemical, small-molecule microarray, fluorescence 635/667 nm, 0.5 µg/mL protein, primary screen (AID 1183); details: fluorescence 635 nm, higher = more signal
[2] = blood-stage malaria parasite viability loss – strain 3D7, DAPI fluorescence, 100 nL, primary screen (AID 1184);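 further: parasites grown inside human red blood cells in medium with human serum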; details: P. falciparum 3D7 growth, 3 d, higher = more signal
[3] = molecular target: Homeobox protein Hox-A13 (Mus musculus) (UniProt Q62424); test: disruptors of Hoxa13 oligonucleotide interaction – biochemical, fluorescence polarization, labeled oligonucleotide, primary screen (AID 1185); details: Hoxa13:DNA binding, 15 min, higher = more signal, called active from +8 up or from −8 down
[4] = blockers of DNA damage checkpoint Chk1 activation – imaging, HeLa, hydroxyurea, phospho-Chk1 antibody, percent positive cells, primary screen (AID 1186); details: hydroxyurea-induced phospho-Chk1 immunofluorescence imaging, higher = more signal
[5] = blockers of DNA damage checkpoint Chk1 activation – imaging, HeLa, hydroxyurea, phospho-Chk1 nuclear intensity, primary screen (AID 1187); details: hydroxyurea-induced phospho-Chk1 immunofluorescence imaging, higher = more signal

Chain of Homeobox protein Hox-A13 (Mus musculus) (Q62424 whole entry, looked up): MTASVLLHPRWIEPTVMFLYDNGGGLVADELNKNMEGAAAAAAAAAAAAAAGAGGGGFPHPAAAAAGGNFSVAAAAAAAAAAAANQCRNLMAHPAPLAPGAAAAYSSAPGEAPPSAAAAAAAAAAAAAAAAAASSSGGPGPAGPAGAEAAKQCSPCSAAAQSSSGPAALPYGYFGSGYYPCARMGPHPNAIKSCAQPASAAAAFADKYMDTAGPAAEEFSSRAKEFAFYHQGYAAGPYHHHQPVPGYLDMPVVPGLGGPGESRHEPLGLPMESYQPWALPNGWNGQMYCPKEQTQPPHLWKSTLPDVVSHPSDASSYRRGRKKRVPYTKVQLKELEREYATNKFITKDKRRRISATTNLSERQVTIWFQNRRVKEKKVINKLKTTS

COC(=O)C1=C(C)N(Cc2ccccc2)C2=C3C(=O)N(C)C(=O)[C@@H]3[C@@](O)(C(=O)OC)C(=O)N2[C@@H]1c1ccccc1
composite z-score [1]: 0.214 (inactive) and -0.566 (inactive)
composite z-score (XIP peptide (Xip251-270)): 0.0447 and 0.0893
z-score [2]: 0.557 and 0.251
z-score [3]: -1.2 (inactive) and -0.234 (inactive)

COC(=O)C1=C(C)N(Cc2ccccc2)C2=C3C(=O)N(c4ccccc4)C(=O)[C@@H]3[C@@](O)(C(=O)OC)C(=O)N2[C@@H]1c1ccccc1
composite z-score [1]: 0.357 (inactive) and 0.908 (inactive)
composite z-score (XIP peptide (Xip251-270)): 0.673 and 0.243
z-score [2]: -0.441 and 0.347
z-score [3]: -3.12 (inactive) and -0.385 (inactive)

CC(C)C(=O)N[C@@H]1CCCN1C(=O)C=Cc1ccccc1
composite z-score [1]: 0.36 (inactive)
composite z-score (XIP peptide (Xip251-270)): 0.473
z-score [2]: 1.99
z-score [3]: -1.68 (inactive)

CCN1C(=O)[C@H]2[C@H]3[C@H](O)[C@H](O)CC(=NNC(=O)OCc4ccc(OC)cc4)[C@H]3CC[C@H]2C1=O
composite z-score [1]: 0.0568 (inactive)
composite z-score (XIP peptide (Xip251-270)): 0.267
z-score [2]: 0.38
z-score [3]: 0.429 (inactive)

COC(=O)C1=C2N(Cc3ccccc3)C(C)=C(C(=O)OC)[C@@H](c3ccccc3)N2C(=O)[C@](O)(C(=O)OC)C1
composite z-score [1]: 0.109 (inactive) and 0.0955 (inactive)
composite z-score (XIP peptide (Xip251-270)): 0.23 and 0.64
z-score [2]: 0.166 and -0.0932
z-score [3]: -5.1 (inactive) and -1.13 (inactive)

Cc1cc2c(nc1C)CCCN2CC(C)ON=C[C@@H](C)[C@H](OCc1ccccc1)C(C)C (some centres undefined)
composite z-score [1]: -0.144 (inactive)
composite z-score (XIP peptide (Xip251-270)): -0.0166
z-score [2]: 0.5
z-score [3]: -0.838 (inactive)

C=CCN(CCCC)C(=O)C1N(c2ccc(CCO)cc2)C(=O)C2C(C(=O)O)C3C=CC21O3 (centres undefined)
composite z-score [1]: -1.72 (inactive) and -1.1 (inactive)
composite z-score (XIP peptide (Xip251-270)): 0.261 and -0.728
z-score [2]: 0.224 and -1.45
z-score [3]: -1.03 (inactive) and -0.448 (inactive)
z-score [4]: 0.147 (inactive) and -0.608 (inactive)
z-score [5]: -0.173 (inactive) and -0.502 (inactive)

CCCNC(=O)OC[C@H]1O[C@H](CCON=C(C)CCN2CCc3nc(-c4ccccc4)c(-c4ccccc4)cc3C2)C=C[C@@H]1Oc1ccc(OC)cc1
composite z-score [1]: -0.377 (inactive)
composite z-score (XIP peptide (Xip251-270)): 0.201
z-score [2]: -0.821
z-score [3]: -2.84 (inactive)

C=C[C@@H](OC)[C@H](O)c1ccc(OC)c(O)c1
composite z-score [1]: 0.263 (inactive) and -0.18 (inactive)
composite z-score (XIP peptide (Xip251-270)): -0.531 and -1.37
z-score [2]: -0.151 and -0.337
z-score [3]: -0.828 (inactive) and 0.853 (inactive)
z-score [4]: 0.719 (inactive) and -0.433 (inactive)
z-score [5]: -0.0654 (inactive) and 0.0937 (inactive)

CCCC[C@@H]1CN2[C@H](c3ccc(Br)cc3)[C@@H](C)CC[C@H]2C(=O)O1
composite z-score [1]: 0.744 (inactive) and -0.433 (inactive)
composite z-score (XIP peptide (Xip251-270)): -0.322 and -0.118
z-score [2]: -0.0735 and 0.113
z-score [3]: -1.48 (inactive) and -3.43 (inactive)

CCOC(=O)[C@H](CC(C)C)NC(=O)CCC1CC(OC(=O)NCc2cccc3ccccc23)CC2(CCCC(COC(=O)NCc3ccccc3)O2)O1 (some centres undefined)
composite z-score [1]: -0.17 (inactive)
composite z-score (XIP peptide (Xip251-270)): 0.374
z-score [2]: -1.8
z-score [3]: -2.88 (inactive)

COC(=O)C1=C(C)N(Cc2ccccc2)[C@]23O[C@](C(=O)OC)(C(=O)N2[C@@H]1c1ccccc1)[C@@H](c1ccccc1)[C@@H]3C(=O)c1ccccc1
composite z-score [1]: 0.114 (inactive) and 0.416 (inactive)
composite z-score (XIP peptide (Xip251-270)): -0.0935 and 0.0333
z-score [2]: -0.362 and 0.318
z-score [3]: -0.11 (inactive) and -0.0833 (inactive)

C[C@@H](c1ccccc1)N1C(=O)[C@H]2[C@H]3[C@H](O)[C@H](O)CC(=O)[C@@H]3CC[C@H]2C1=O
composite z-score [1]: -0.415 (inactive)
composite z-score (XIP peptide (Xip251-270)): 0.403
z-score [2]: 0.241
z-score [3]: 0.063 (inactive)

O=C1[C@H]2[C@H]3[C@H](O)[C@H](O)CC(=NOCc4ccccc4)[C@H]3CC[C@H]2C(=O)N1Cc1ccccc1
composite z-score [1]: -0.0784 (inactive)
composite z-score (XIP peptide (Xip251-270)): 0.0748
z-score [2]: -1.76
z-score [3]: -1.09 (inactive)

Cc1cc2c(nc1C)CCCN2CC(O)CN1CCCc2nc(-c3ccc(Br)cc3)ccc21 (centres undefined)
composite z-score [1]: 1.5 (inactive) and 4.73 (inactive)
composite z-score (XIP peptide (Xip251-270)): 0.719 and 0.327
z-score [2]: -0.614 and 0.112
z-score [3]: -7.89 (inactive) and -7.9 (inactive)

CO[C@@H]1COC(=O)CC=C[C@H](C)[C@@H](NS(=O)(=O)c2ccc(C)cc2)COC(=O)CC=C[C@@H]1C
composite z-score [1]: 1.11 (inactive) and 0.147 (inactive)
composite z-score (XIP peptide (Xip251-270)): 0.77 and 0.481
z-score [2]: 0.707 and -0.283
z-score [3]: -1.05 (inactive) and -2.69 (inactive)

Cc1ccc(S(=O)(=O)N[C@@H]2COC(=O)CC=C[C@@H](C)[C@@H]3C=C[C@H](O)[C@@H](COC(=O)CC=C[C@H]2C)O3)cc1
composite z-score [1]: 0.061 (inactive) and -0.148 (inactive)
composite z-score (XIP peptide (Xip251-270)): -0.179 and 0.167
z-score [2]: 1.03 and -1.19
z-score [3]: -1.86 (inactive) and -1.1 (inactive)

C=C[C@@H](OC)[C@H](O)c1ccc(OCCO)cc1
composite z-score [1]: 0.602 (inactive) and -0.746 (inactive)
composite z-score (XIP peptide (Xip251-270)): 0.524 and 0.496
z-score [2]: -0.748 and 0.0067
z-score [3]: -0.717 (inactive) and -0.113 (inactive)
z-score [4]: -0.949 (inactive) and -0.429 (inactive)
z-score [5]: 0.0246 (inactive) and 0.283 (inactive)

COc1ccc(COC(=O)NN=C2C[C@@H](O)[C@@H](O)[C@@H]3[C@@H]4C(=O)N(C(C)(C)C)C(=O)[C@@H]4CC[C@H]23)cc1
composite z-score [1]: 2.23 (inactive)
composite z-score (XIP peptide (Xip251-270)): 0.801
z-score [2]: 0.189
z-score [3]: 0.471 (inactive)

C=CCN(C(=O)C1N(CCCCCCO)C(=O)C2C(C(=O)O)C3C=CC21O3)c1ccc(OC)cc1 (centres undefined)
composite z-score [1]: 1.14 (inactive) and 1.15 (inactive)
composite z-score (XIP peptide (Xip251-270)): -2.27 and -0.654
z-score [2]: -0.424 and 0.0379
z-score [3]: -1.08 (inactive) and -0.0174 (inactive)
z-score [4]: -0.598 (inactive) and -0.471 (inactive)
z-score [5]: -0.451 (inactive) and -0.198 (inactive)

C[C@@H]1CC[C@@H](C(=O)O)N[C@H]1c1ccc(-c2ccco2)cc1
composite z-score [1]: 1.06 (inactive)
composite z-score (XIP peptide (Xip251-270)): 0.827
z-score [2]: -0.25
z-score [3]: -1.59 (inactive)

C=CCN(CCCCC)C(=O)C1N(C(C)(C)CO)C(=O)C2C(C(=O)O)C3C=CC21O3 (centres undefined)
composite z-score [1]: -0.53 (inactive) and -1 (inactive)
composite z-score (XIP peptide (Xip251-270)): -0.417 and -1.97
z-score [2]: -0.0999 and 0.86
z-score [3]: -0.598 (inactive) and 0.0686 (inactive)
z-score [4]: 0.0341 (inactive) and -0.15 (inactive)
z-score [5]: 0.436 (inactive) and 0.287 (inactive)

CC(C)=CCCC(C)=CCON=C1C[C@@H](O)[C@@H](O)[C@@H]2[C@@H]3C(=O)N([C@@H](C)c4ccccc4)C(=O)[C@@H]3CC[C@H]12
composite z-score [1]: 1.32 (inactive)
composite z-score (XIP peptide (Xip251-270)): 0.105
z-score [2]: -0.12
z-score [3]: -0.414 (inactive)

C[C@@]1([C@@H](NC(=O)Cc2ccccc2)c2ccc(-c3ccccc3)cc2)C[C@H]1C1CCCCC1
composite z-score [1]: 0.142 (inactive) and -0.175 (inactive) and -0.0036 (inactive)
composite z-score (XIP peptide (Xip251-270)): 0.0261 and -0.867 and 0.444
z-score [2]: -1.3 and -0.345 and -1.39
z-score [3]: 1.49 (inactive) and -0.249 (inactive) and -1.63 (inactive)
z-score [4]: 0.641 (inactive) and 0.338 (inactive) and 0.416 (inactive)
z-score [5]: 1.03 (inactive) and 0.448 (inactive) and -0.21 (inactive)

COC(=O)C1=C(C)N(Cc2ccccc2)C2=C3C(=O)CCC[C@@H]3[C@@](O)(C(=O)OC)C(=O)N2[C@@H]1c1ccccc1
composite z-score [1]: 0.995 (inactive) and 0.0397 (inactive)
composite z-score (XIP peptide (Xip251-270)): 0.135 and -0.554
z-score [2]: 0.0894 and 0.169
z-score [3]: -0.77 (inactive) and -1.47 (inactive)

COC(=O)CC=C[C@@H](C)[C@@H](CO)NS(=O)(=O)c1ccc(C)cc1
composite z-score [1]: -0.468 (inactive) and 0.212 (inactive)
composite z-score (XIP peptide (Xip251-270)): 0.169 and 0.315
z-score [2]: -0.106 and 0.0276
z-score [3]: 0.0308 (inactive) and -1.12 (inactive)

C=C[C@@H](C)[C@@H](O)c1ccc(O)c2ccccc12
composite z-score [1]: 0.238 (inactive) and 0.467 (inactive)
composite z-score (XIP peptide (Xip251-270)): -0.54 and -0.684
z-score [2]: 1.31 and -0.772
z-score [3]: -3.43 (inactive) and -4.33 (inactive)
z-score [4]: 0.789 (inactive) and 0.536 (inactive)
z-score [5]: 1.17 (inactive) and 0.193 (inactive)

CO[C@@H]1COC(=O)[C@H](Cc2ccccc2)NC(=O)CC=C[C@@H](C)[C@H](OC)COC(=O)[C@@H](C)NC(=O)CC=C[C@H]1C
composite z-score [1]: 0.219 (inactive) and 0.97 (inactive)
composite z-score (XIP peptide (Xip251-270)): 0.499 and 0.535
z-score [2]: -0.446 and 0.677
z-score [3]: -0.525 (inactive) and -0.47 (inactive)

CO[C@@H]1COC(=O)CC=C[C@H](C)COC(=O)[C@H](C)NC(=O)CC=C[C@H]1C
composite z-score [1]: -0.0437 (inactive)
composite z-score (XIP peptide (Xip251-270)): 0.195
z-score [2]: -0.233
z-score [3]: -0.16 (inactive)

CC(C)=NOC[C@@H](O)COCc1ccco1
composite z-score [1]: -0.651 (inactive)
composite z-score (XIP peptide (Xip251-270)): 0.258
z-score [2]: 0.814
z-score [3]: -1.15 (inactive)

CO[C@H]1COC(=O)[C@H](C)NC(=O)CC=C[C@@H](C)[C@H](OC)COC(=O)CC=C[C@@H]1C
composite z-score [1]: 0.195 (inactive)
composite z-score (XIP peptide (Xip251-270)): 0.394
z-score [2]: 0.459
z-score [3]: -0.298 (inactive)

C=CCN(C(=O)C(c1cccs1)N(C(=O)/C=C\C(=O)O)c1c(Cl)cccc1CO)C(C)(C)C (centres undefined)
composite z-score [1]: -0.0516 (inactive) and 0.0403 (inactive)
composite z-score (XIP peptide (Xip251-270)): 0.689 and -1.16
z-score [2]: 1.83 and 1.67
z-score [3]: 0.131 (inactive) and -0.43 (inactive)
z-score [4]: 0.221 (inactive) and 0.501 (inactive)
z-score [5]: 0.711 (inactive) and 0.634 (inactive)
